This is a sample that favours compounds with a hit; in the whole collection about 3.9% have one here.
ATXN2 expr inh: inhibitors of ATXN2 expression | HEK-293 ATXN2-luciferase reporter, luminescence, 24 h | AID 1745845 | 0.72% of 360,000 active | Potency, µM (doses to about 57 µM), for the others: top-dose activity change, negative = inhibition, most hits filed as inhibitors; also: % is scaled to controls: 0 for no effect and ±100 for the full control effect; nearly all actives have a fitted effect of over 55% in size
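ATXN2-luciferase reporter cells (luciferase flanked by upstream and downstream ATXN2 gene portions) were treated 24 h at 37 °C with compounds at up to 57 uM. SteadyGlo luminescence gave expression; GF-AFC fluorescence gave viability.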
HepG2 viability: kills HepG2 cells in TGF-b inhibitor counter-screen. Potency, µM (top dose mostly 46.1 µM), inactives show top-dose activity change, negative = cytotoxicity, most hits filed as cytotoxic. 0.76% of 410,000 active. AID 588856. HepG2 CAGA-GFP viability, ATP luminescence, 18 h
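CellTiter-Glo luminescence gave cytotoxicity after 18 hours at 37 degrees C. The cells were HepG2 CAGA-GFP in 1% FBS DMEM, stimulated with 500 pg/mL TGF-beta after compound addition. %Activity was normalised to no-cell wells (complete cell-killing) and DMSO (no toxicity), and curves were fitted and classified.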
HT1080-NT tox: kills 2HG-producing HT-1080-NT fibrosarcoma cells; HT-1080-NT fibrosarcoma viability, CellTiter-Glo ATP luminescence, 48 h; Potency, µM (highest dose often 46.1 µM), for inactives: at the top dose activity, negative = less viability, actives largely listed as cytotoxic; 1.6% of 360,000 active; AID 686970;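 also: NT is the 2HG producing partner of a matched IDH1 knockdown line; 0% = DMSO-treated cells and -100% = media-only wells without cells; nearly all actives have a fitted effect of over 55% in size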
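Viability of the 2HG-overproducing fibrosarcoma line after 48 hours of compound exposure at 37 degrees C was determined by luminescence with CellTiter-Glo, and concentration-effect curves were then fitted and categorized.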
HT1080 IDH1KD tx: HT-1080 IDH1 knockdown cell toxicity (counter line); HT-1080 IDH1 knockdown viability, ATP luminescence, 48 h; Potency, µM (series often up to 46.1 µM), without a hit: top-dose activity, negative = toxicity, hits mostly cytotoxic; 2% of 360,000 active; AID 686971;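 also: 0% = DMSO wells and -100% = cell-free medium wells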
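Luminescent ATP read-out (CellTiter-Glo, 10 min at room temperature) after 48 h compound exposure at 37 °C gave viability of IDH1-knockdown HT-1080 cells. Activity was normalised to DMSO and cell-free wells, then fitted as concentration-response curves.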
ATXN viability: reduces viability in counter-screen for ATXN expression inhibitors. 0.49% of 400,000 active. Potency, µM (series often up to 56.7 µM), actives largely listed as cytotoxic. S2 cells (HEK-293 line with an ATXN2-luciferase reporter) viability, CellTiter-Fluor protease fluorescence, 24 h; also: nearly all actives have a fitted effect of over 40% in size
TGFb inhibitor: blocks TGF-b signaling | 1.2% of 410,000 active | AID 588855 | Potency, µM (series often up to 46.1 µM), for inactives: top-dose activity, negative = inhibition, usual class: inhibitors | HepG2 CAGA-GFP TGF-b/SMAD3 reporter, GFP fluorescence, 18 h; TGF-beta stimulated, 500 pg/mL final; also: % is scaled to controls: 0 for no effect and ±100 for the full control effect; nearly all actives have a fitted effect of over 65% in size
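TGF-beta reporter screen: HEPG2 CAGA-GFP, 1% FBS, 500 pg/mL TGF-beta final, 18 h; per-cell GFP summed per well; curves fitted and categorized by class.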
Active calls of the source: *; i = inactive; ? = inconclusive; . = no result shown; ! = not active in a repeat. Calls follow the shape of the dose curve; as a rule, active = well fitted curve in the direction sought with a large enough effect; inconclusive = small, poorly fitted or top-dose-only effect, or another doubt; inactive = no such curve, though single readings can be large; an effect the other way counts as inactive or inconclusive. Potency is read from the fitted curve at half-maximal effect.

SMILES | ATXN2 expr inh | HepG2 viability | HT1080-NT tox | HT1080 IDH1KD tx | ATXN viability | TGFb inhibitor
CCCCCc1cc(=O)oc2c(C(CCN3CCCCC3)c3ccc(OC)cc3)c(OC)cc(OC)c12 (stereo unspecified) | ? | 11.2µM*! | ? | -22.0% | 31.6µM* | ?
COc1ccc(-n2cc(CNCCN3CCOC3=O)c(-c3ccccc3Cl)n2)cc1 | -4.2% | -10.5% | -3.4% | -8.4% | i | 11.7%
CC1CCC(CN2C(Nc3ccccc3)=NC[C@@H]2Cc2ccccc2)CC1 (stereo partly specified) | 15.8µM* | -36.6% | ? | -24.9% | ? | -7.1%
Cc1ccccc1NC(=S)NCc1ccc2c(c1)cc(C)n2C | ? | -53.5% | 14.6µM* | ? | ? | 11.2µM*
COc1ccc(CN2CCOc3ccc(CN4CCC(Oc5cccnc5)CC4)cc3C2)cc1 | . | . | . | . | i | .
CC[N+](CC)(CC)c1ccc(/C=C/c2ccnc3ccccc23)cc1 | . | -75.8% | . | . | . | 2.51µM*
CCc1cccc(NC(=S)N2CCC(c3ccccc3)C2)c1 (stereo unspecified) | -7.4% | 15.8µM* | -3.9% | 0.3% | i | -27.0%
Cc1ccc(Cn2c(CN3CCC(C(=O)NCc4cccnc4)CC3)cc3ccccc32)cc1 | ? | 11.2µM* | . | . | . | ?
Cc1ccccc1C(=O)N1CCC(c2nc3ccccc3s2)CC1 | ? | -21.2% | . | . | ? | ?
CCOCC(=O)NC1CCc2cc(OC(=O)COCC)c(OC)c(OC)c2-c2ccc(SC)c(=O)cc21 (stereo unspecified) | -11.8% | 5.1% | 0.0731µM* | 0.146µM* | ? | ?
CCOc1ccc(CNC(=O)C2CCCN(S(=O)(=O)c3ccc4c(c3)CCCC(=O)N4)C2)cc1 (stereo unspecified) | -14.9% | -15.2% | . | . | i | 4.4%
Cc1noc(C)c1COc1cccc(C(=O)OCC(=O)N2CC(=O)Nc3ccccc32)c1 | 36.7% | -2.5% | ? | 1.84µM* | i | -2.0%
O=C(NCc1ccccn1)c1ccc(Cn2c(=S)[nH]c3ccc(Br)cc3c2=O)cc1 | 2.4% | -14.7% | -1.8% | 7.1% | i | -14.7%
CCCCNS(=O)(=O)c1ccc2nc(SCC(=O)Nc3sccc3C#N)[nH]c2c1 | ? | -32.3% | ? | 20.6µM* | ? | ?
CCCc1ccc(C2Sc3ccccc3NC3=C2C(=O)c2ccccc23)cc1 (stereo unspecified) | ? | -39.3% | . | . | . | ?
CCN(Cc1ccncc1)Cc1ccc2c(c1)CN(C(=O)c1cccc3c(C)c(C)[nH]c13)CCO2 | . | . | . | . | i | .
O=c1nccc(NCc2ccco2)[nH]1 | -4.9% | -1.3% | -0.4% | 18.3% | i | 0.4%
CSc1ccccc1NC(=O)Nc1ccc(Cl)cc1 | ? | -34.3% | 14.1µM* | ? | i | ?
CCC(CC)NC(=O)Nc1cccc(C)c1C | . | 2.1% | 3.0% | -7.7% | i | -4.8%
COc1ccc(Nc2c3c(nc4ccc(NC(=O)c5cc(Cl)ccc5OC)cc24)CCCC3)cc1OC | 3.16µM* | 7.08µM* | . | . | 7.08µM* | 10µM*
CC1CCN(C(=O)CSc2c(C(C)C)cnc3c2c(=O)n(C)c(=O)n3C)CC1 | . | -9.9% | . | . | . | -11.6%
O=[N+]([O-])c1ccc(Sc2cccc[n+]2[O-])c2nonc12 | 5.32µM* | -114.8% | 0.146µM* | 0.581µM* | . | 1.26µM*
CCC(C)NC(=O)CSc1ccc(NC(C)=O)cc1 (stereo unspecified) | 0.7% | -11.5% | 6.0% | 4.2% | i | 12.8%
C[C@]12CC[C@@H]3c4ccc(O)cc4CC[C@H]3[C@H]1[C@@H](O)[C@@H](O)[C@H]2O | 20.0% | . | . | . | . | .
Cc1ccc(CNC(=O)c2ccccc2NS(=O)(=O)c2ccc(Cl)nc2)cc1 | -9.9% | -34.4% | . | . | ? | 15.8µM*
SMILES | ATXN2 expr inh | HepG2 viability | HT1080-NT tox | HT1080 IDH1KD tx | ATXN viability | TGFb inhibitor
CN1CCN(/N=C/c2c3ccccc3c(Cl)c3ccccc23)CC1 | -17.3% | -35.7% | 23.1µM* | 20.6µM* | i | ?
COc1cc(C2c3cc4c(cc3C(O)C3COCC23)OCO4)cc(OC)c1OC (stereo unspecified) | -9.0% | -12.9% | 25.9µM* | ? | i | 9.6%
O=C(NC(=S)Nc1ccc(CN2CCOCC2)cc1)c1ccc(-c2ccc(Br)cc2)o1 | -1.2% | -2.6% | 7.3% | 4.2% | i | 19.8%
CC(=O)c1sc2c(c1OC(=O)c1ccc(Cl)cc1Cl)c(=O)n(-c1ccccc1)c(=S)n2-c1ccccc1 | . | -35.1% | 1.46µM* | 2.59µM* | ? | ?
CC(=O)OCC(NC(=O)C(CCCCNC(=O)OCc1ccccc1)NC(=O)OC(C)(C)C)C1OC(n2cc(F)c(=O)[nH]c2=O)C(OC(C)=O)C1OC(C)=O (stereo unspecified) | . | -0.5% | . | . | . | 6.9%
S=C(Nc1ccccc1)c1ccccn1 | 35.9% | -40.2% | ? | -16.7% | ? | 11.2µM*
Nc1nc2ccccc2cc1C(=O)NCc1ccc(-c2ccccc2)cc1 | . | . | ? | 1.3µM* | . | .
C=CCc1ccc(OCC(O)CN2CCN(Cc3ccc(Cl)cc3)CC2)c(OC)c1 (stereo unspecified) | -15.6% | -62.3% | 20.6µM* | 20.6µM* | ? | ?
O=C(CSc1ccccc1)N/N=C/c1ccccc1O | ? | -9.6% | ? | 8.2µM* | ? | -17.2%
CC(CCc1ccccc1)NC(=O)c1cccc(F)c1 (stereo unspecified) | 1.9% | -44.4% | 10.7% | 20.2% | i | 11.2µM*
C[C@@H](Cc1cc2c(c(C(N)=O)c1)N(CCCO)CC2)NCCOc1ccccc1OCC(F)(F)F | -13.3% | . | . | . | . | .
O=C1N=c2ccccc2=C1c1sc(=S)n(-c2ccc(O)cc2)c1O | -7.9% | -4.0% | -3.8% | -12.5% | i | 0.5%
Cc1ccccc1OCC(=O)Nc1cccc(C(=O)O)c1 | 0.168µM* | 4.3% | 6.1% | 0.9% | i | 14.5%
O=C(NNC(=O)c1ccc(Cl)c([N+](=O)[O-])c1)c1ccncc1 | -28.6% | 22.6% | 8.1% | 7.7% | i | -13.8%
COc1cc(/C=C2\N=C(c3ccccc3)NNC2=O)cc(OC)c1OC | -2.8% | -20.4% | 4.61µM* | 3.26µM* | i | ?
COc1cc(/C=C/c2ccc3cccc(O)c3n2)cc(OC)c1OC | 15.8µM* | -13.3% | 8.2µM* | 6.51µM* | ? | ?
O=C(N/N=C/c1cccc(OC(=O)c2cccc(Br)c2)c1)c1cccnc1 | 3.1% | 9.5% | 4.3% | -1.7% | i | -1.7%

Screening results (PubChem)
